Results taken from PubChem BioAssay (NCI).
This is part of a sample that, as a whole, favours compounds with a hit. Of some 83,000 tested, about 20% had one in any assay.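 Activity criterion: percent growth below 10, measured after cells in 96-well plates were exposed to a single compound concentration for 48 hours.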 Calls of active or inactive are those of the source.

test system: MOLT-4 leukemia; experiment: NCI-60 one-dose screen, 48 h (100 = growth as untreated, 0 = no growth, -100 = all killed); conditions: 10 µM unless noted

Row | Structure (SMILES) | growth
1 | CCCCCCC1N=C(N)N=C(N)N1c1cccc(Cl)c1 (stereo not given) | 25.4% (inactive)
2 | O=C(O)c1cc2c(s1)C(=O)c1sccc1C2=O | 72.3% (inactive)
3 | N#CCc1cccc2ccccc12 | 92% (inactive)
4 | COC(=O)C(=[N+]=[N-])C(=O)c1ccc([N+](=O)[O-])o1 | 93.6% (inactive)
5 | O=C(Nc1cccc(C(F)(F)F)c1)Oc1ccc(Cl)c2cccnc12 | -1.74% (active)
6 | CCOc1ccc(C(CN2CCOCC2)C(C)=O)cc1OC (stereo not given) | 87.2% (inactive)
7 | COc1ccc2c(c1)c(CC(=O)O)c(C)n2C(=O)c1ccc(Cl)cc1 | 113% (inactive)
8 | CC(C)N=C(N)/N=C(\N)Nc1ccc2ccc3ccccc3c2c1 | -3.58% (active)
9 | CCc1cnc2ccccc2c1/C=C/c1ccc(N(C)C)cc1 | 33.9% (inactive)
10 | NC(=S)N/N=C\c1nccc2c(C(F)(F)F)cccc12 | -40.2% (active)
11 | CCC(=O)c1cc([N+](=O)[O-])c(Br)s1 | 33.9% (inactive)
12 | O=C1/C(=C/c2ccccc2)CCC/C1=C\c1ccccc1 | 73% (inactive)
13 | COc1cc(NCc2ccc3nc(N)nc(N)c3c2C)cc(OC)c1OC (tested in a mixture with another compound) | 20.6% (inactive)
14 | CCOc1cc(F)c([N+](=O)[O-])cc1[N+](=O)[O-] | 9.18% (active)
15 | CC/C(=C(/CC)c1ccc(O)cc1)c1ccc(O)cc1 | 39.9% (inactive)
16 | CC(C)c1ccc(C(=O)OC2CCCC2)cc1 | 110% (inactive)
17 | O=C(CBr)c1ccc(OC(=O)c2ccccc2)cc1 | 95.3% (inactive)
18 | CN(C)CC(C)(CN(C)C)C(=O)/C=C/c1c(Cl)cccc1Cl | -19.3% (active)

Row | Structure (SMILES) | growth
19 | COc1cc(/C=C/c2ccnc3ccccc23)cc(OC)c1OC | 14.9% (inactive)
20 | Cc1cc(C)c([I+]c2c(C)cc(C)cc2C)c(C)c1 | -41.1% (active)
21 | COc1cc(/C=C/C(=O)CC(=O)/C=C/c2ccc(O)c(OC)c2)ccc1O | 31.4% (inactive)
22 | CN(C)c1ccc(C(=C2C=CC(=[N+](C)C)C=C2)c2ccc(N(C)C)cc2)cc1 | -11.4% (active)
23 | COC(=O)c1ccc(=O)c2nc3/c(=C/O)c(O)cc(=O)c3[nH]c12 | 3.55% (active)
24 | CCCCCCCCCCCC[n+]1ccc2ccccc2c1 | -25.9% (active)
25 | COc1cc([C@@H]2c3cc4c(cc3[C@H](OC3OC5COC(c6ccccc6)OC5C(O)C3O)[C@H]3COC(=O)[C@H]23)OCO4)cc(OC)c1OC (stereo not given in full) | -7.44% (active)
26 | NC(=Nc1nc(-c2ccccn2)cc2ccccc12)c1ccccn1 | -3.87% (active)
27 | CN(C)CCN(C)CC(C)(C)C(=O)/C=C/c1ccc(Cl)c(Cl)c1 | -23.3% [100 µM] (active)
28 | Clc1ccccc1C(c1ccccc1)(c1ccccc1)n1ccnc1 | 17.3% (inactive)
29 | CCCCOS(=O)(=O)c1ccccc1 | 166% (inactive)
30 | COc1cc(NC(=O)C2=C(C)NC(C)=C(C(=O)Nc3cc(OC)c(Cl)cc3OC)C2c2cccc([N+](=O)[O-])c2)c(OC)cc1Cl | 10.3% (inactive)
31 | CCCCCCCCCCCCCCCCCC[S+](C)CC (stereo not given) | -4.95% (active)
32 | CCNc1nnnn1CC | 116% (inactive)
33 | C[n+]1ccccc1C[n+]1ccccc1 | 83.6% (inactive)
34 | NC(=S)N/N=C\c1nccc2c(N)cccc12 | 3.28% (active)
35 | O=C(O)c1cccc2cccc(-c3c4ccc(=O)c(O)c-4oc4c(O)c(O)ccc34)c12 | 82.2% (inactive)
